# From ChEMBL document CHEMBL3988442, “University of Dundee, Small-Polar-MMV Screening Library” (2021)
# For some of these results: Potency and affinity values are given separately.
# Assays:
# Set-up in all cases: scale not given: direction of the effect not stated beside the values
# [1] = target: Protein translocase subunit SecA (Escherichia coli (strain K12)) (UniProt P10408); experiment: Assay to Identify E. coli SecA ATPase Inhibitors; assay type: functional; conditions: 30 µM
# [2] = target: T1, Ubiquitin-activating enzyme e1, putative (Leishmania donovani (strain BPK282A1)) (UniProt E9BSI1); experiment: Leishmania donovani Ubiquitin Activating Enzyme (LdE1); assay type: functional; conditions: 30 µM
# T1 sequence (whole entry): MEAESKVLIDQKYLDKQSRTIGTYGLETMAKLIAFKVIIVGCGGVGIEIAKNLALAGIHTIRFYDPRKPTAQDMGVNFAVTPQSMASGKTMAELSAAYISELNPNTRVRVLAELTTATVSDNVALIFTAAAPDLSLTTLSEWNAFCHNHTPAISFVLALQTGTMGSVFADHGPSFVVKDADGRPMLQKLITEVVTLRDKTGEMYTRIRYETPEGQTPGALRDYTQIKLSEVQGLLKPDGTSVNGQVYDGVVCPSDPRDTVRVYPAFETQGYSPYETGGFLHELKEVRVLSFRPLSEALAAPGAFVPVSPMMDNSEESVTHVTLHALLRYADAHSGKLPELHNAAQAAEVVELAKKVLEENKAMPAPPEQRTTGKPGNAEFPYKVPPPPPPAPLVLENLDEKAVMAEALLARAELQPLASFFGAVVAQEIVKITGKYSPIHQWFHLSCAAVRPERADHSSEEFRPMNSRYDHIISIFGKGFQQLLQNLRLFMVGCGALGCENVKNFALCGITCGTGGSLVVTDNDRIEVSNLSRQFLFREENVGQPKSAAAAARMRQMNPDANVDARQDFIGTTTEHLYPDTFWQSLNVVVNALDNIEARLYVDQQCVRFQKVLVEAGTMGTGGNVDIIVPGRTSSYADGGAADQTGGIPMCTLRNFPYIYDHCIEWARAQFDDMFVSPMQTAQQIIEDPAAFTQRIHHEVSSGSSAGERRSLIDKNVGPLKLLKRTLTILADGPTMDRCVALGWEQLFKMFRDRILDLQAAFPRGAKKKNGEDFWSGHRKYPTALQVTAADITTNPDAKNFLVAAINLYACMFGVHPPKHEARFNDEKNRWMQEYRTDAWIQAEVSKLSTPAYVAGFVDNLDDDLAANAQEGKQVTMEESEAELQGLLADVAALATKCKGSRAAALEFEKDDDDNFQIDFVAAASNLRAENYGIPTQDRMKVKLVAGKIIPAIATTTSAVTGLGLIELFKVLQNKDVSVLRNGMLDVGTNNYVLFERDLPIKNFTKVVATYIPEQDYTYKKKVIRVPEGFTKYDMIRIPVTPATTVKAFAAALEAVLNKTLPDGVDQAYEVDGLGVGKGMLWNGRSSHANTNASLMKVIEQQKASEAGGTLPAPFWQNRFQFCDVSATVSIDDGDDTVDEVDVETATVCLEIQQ
# [3] = target: AMP-activated protein kinase, AMPK (Homo sapiens) (UniProt P54646+O43741+P54619+Q9UGJ0+Q9Y478+Q13131+Q9UGI9); experiment: AMP-dependent Kinase enzyme assay. An in vitro enzyme assay that detects ADP turnover that is directly proportional to AMPK activity. This uses naive AMPK that is activated during the assay with MK-8722; assay type: functional; conditions: 30 µM
# [4] = target: Sialic acid-binding Ig-like lectin 9 (Homo sapiens) (UniProt Q9Y336); experiment: Hs-Siglec9 ALPHAscreen SOP 20170721; conditions: 10 µM
# Trypanosoma cruzi = experiment: Trypanosoma cruzi phosphomannomutase and mannose-1-phosphate guanylyltransferase assay; assay type: functional; conditions: 10 µM
# [5] = target: T2, Arginase-2, mitochondrial (Homo sapiens) (UniProt P78540); experiment: in vitro enzyme assay to detect the production of urea directly proportional to the activity of Arginase II; assay type: functional; conditions: 33.3 µM; also: in the data most compounds retested in dose-response had high values
# T2 sequence (whole entry): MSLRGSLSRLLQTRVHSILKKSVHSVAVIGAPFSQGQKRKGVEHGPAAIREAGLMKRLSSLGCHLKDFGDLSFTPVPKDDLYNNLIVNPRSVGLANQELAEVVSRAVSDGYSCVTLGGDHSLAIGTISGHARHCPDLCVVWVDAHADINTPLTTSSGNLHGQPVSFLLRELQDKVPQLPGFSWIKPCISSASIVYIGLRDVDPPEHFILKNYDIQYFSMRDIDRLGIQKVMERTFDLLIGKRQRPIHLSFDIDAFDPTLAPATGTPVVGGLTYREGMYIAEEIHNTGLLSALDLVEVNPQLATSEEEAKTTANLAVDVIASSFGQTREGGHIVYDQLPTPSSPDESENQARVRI
# [6] = target: T3, Proteasome subunit beta (Trypanosoma cruzi) (UniProt O96673); experiment: Trypanosoma cruzi proteasome chymotrypsin-like activity (TcProtChymo) assay.; also: in the data most compounds retested in dose-response had high values; assay type: functional; conditions: 9.37 µM
# T3 sequence (whole entry): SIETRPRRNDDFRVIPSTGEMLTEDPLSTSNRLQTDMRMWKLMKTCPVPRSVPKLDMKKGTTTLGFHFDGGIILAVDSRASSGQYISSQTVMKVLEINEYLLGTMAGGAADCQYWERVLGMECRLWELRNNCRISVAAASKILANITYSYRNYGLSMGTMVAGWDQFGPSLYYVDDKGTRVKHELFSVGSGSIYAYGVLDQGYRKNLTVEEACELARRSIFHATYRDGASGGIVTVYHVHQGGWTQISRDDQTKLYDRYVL
# Homo sapiens = species on record: Homo sapiens; experiment: To identify inhibition of the IFN signalling (Jak-Stat) pathway via expression of an eGFP reporter gene under the control of an IFN-stimulated response element (ISRE) containing MxA promoter.; assay type: functional; conditions: 30 µM
# [7] = target: T4, Tyrosyl-tRNA synthetase, putative (Trypanosoma cruzi (strain CL Brener)) (UniProt Q4DSP6); experiment: Trypanosoma cruzi tyrosyl tRNA synthetase (TcYRS) _High Tyrosine SOP; assay type: functional; conditions: 30 µM; also: in the data most compounds retested in dose-response had high values
# T4 sequence (whole entry): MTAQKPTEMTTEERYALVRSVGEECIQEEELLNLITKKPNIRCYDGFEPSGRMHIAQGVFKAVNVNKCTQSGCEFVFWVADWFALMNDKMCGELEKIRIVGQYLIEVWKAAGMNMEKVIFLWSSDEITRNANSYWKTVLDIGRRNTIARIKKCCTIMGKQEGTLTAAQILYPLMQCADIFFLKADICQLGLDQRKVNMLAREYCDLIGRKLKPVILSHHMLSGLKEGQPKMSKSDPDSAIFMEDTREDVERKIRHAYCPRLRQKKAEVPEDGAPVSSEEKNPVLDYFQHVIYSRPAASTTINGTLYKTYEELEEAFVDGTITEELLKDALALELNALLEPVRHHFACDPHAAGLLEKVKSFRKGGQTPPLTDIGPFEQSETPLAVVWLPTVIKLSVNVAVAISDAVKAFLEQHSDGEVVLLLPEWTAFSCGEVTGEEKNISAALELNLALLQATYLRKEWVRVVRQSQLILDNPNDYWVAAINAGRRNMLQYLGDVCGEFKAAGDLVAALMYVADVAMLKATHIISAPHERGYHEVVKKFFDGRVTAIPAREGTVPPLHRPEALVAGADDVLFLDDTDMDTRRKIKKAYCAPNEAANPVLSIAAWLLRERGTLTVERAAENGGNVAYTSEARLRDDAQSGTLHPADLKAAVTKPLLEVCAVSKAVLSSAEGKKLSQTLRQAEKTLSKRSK
# [8] = target: T4, Tyrosyl-tRNA synthetase, putative (Trypanosoma cruzi (strain CL Brener)); experiment: Trypanosoma cruzi tyrosyl tRNA synthetase (TcYRS) SOP; assay type: functional; conditions: 30 µM
# [9] = target: Chromo domain-containing protein 1 (Saccharomyces cerevisiae (strain ATCC 204508 / S288c) (Baker's yeast)) (UniProt P32657); experiment: ScCHD-1 Enzyme Inhibition Assay; assay type: functional; conditions: 30 µM; also: in the data most compounds retested in dose-response had high values
# Chain of Chromo domain-containing protein 1 (Saccharomyces cerevisiae (strain ATCC 204508 / S288c) (Baker's yeast)) (P32657 whole entry, the tested form may be a part): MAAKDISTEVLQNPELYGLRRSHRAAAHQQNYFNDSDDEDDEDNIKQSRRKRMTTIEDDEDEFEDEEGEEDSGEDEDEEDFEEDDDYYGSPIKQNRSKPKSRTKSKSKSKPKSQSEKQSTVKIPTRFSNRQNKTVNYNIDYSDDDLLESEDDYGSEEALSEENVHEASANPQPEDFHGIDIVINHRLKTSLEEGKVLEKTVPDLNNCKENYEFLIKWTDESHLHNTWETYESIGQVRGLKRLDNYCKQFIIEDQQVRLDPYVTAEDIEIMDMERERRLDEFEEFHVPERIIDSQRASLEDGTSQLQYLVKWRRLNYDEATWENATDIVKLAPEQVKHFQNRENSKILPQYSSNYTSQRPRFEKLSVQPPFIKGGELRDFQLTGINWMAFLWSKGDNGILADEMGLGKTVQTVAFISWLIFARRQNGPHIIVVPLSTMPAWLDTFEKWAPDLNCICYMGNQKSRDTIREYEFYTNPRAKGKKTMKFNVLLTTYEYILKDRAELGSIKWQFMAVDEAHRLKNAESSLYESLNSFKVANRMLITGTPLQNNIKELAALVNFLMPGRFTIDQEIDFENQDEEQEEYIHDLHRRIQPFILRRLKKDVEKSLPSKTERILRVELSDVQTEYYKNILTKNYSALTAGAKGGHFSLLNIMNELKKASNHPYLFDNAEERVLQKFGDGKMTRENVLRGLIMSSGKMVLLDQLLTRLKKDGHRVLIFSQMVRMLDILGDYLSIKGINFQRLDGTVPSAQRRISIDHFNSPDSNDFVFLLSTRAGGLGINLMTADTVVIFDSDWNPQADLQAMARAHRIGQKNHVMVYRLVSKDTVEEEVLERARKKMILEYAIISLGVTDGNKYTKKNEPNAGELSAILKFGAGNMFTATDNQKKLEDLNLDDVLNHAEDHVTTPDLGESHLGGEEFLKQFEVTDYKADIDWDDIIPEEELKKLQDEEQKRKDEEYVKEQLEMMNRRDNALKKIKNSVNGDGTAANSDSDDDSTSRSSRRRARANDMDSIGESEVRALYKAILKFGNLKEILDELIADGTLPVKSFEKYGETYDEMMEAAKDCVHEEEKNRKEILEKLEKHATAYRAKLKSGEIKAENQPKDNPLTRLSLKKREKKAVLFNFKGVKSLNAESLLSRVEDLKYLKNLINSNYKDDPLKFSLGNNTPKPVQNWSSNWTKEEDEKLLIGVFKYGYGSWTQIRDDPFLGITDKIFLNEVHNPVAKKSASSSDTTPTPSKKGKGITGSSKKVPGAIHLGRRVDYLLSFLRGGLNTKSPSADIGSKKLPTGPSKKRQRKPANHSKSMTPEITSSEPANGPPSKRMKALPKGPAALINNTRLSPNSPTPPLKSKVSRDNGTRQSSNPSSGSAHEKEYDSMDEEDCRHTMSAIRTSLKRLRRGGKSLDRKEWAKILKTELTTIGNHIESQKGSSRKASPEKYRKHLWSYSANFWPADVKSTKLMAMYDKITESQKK
# Chain of Sialic acid-binding Ig-like lectin 9 (Homo sapiens) (Q9Y336 whole entry): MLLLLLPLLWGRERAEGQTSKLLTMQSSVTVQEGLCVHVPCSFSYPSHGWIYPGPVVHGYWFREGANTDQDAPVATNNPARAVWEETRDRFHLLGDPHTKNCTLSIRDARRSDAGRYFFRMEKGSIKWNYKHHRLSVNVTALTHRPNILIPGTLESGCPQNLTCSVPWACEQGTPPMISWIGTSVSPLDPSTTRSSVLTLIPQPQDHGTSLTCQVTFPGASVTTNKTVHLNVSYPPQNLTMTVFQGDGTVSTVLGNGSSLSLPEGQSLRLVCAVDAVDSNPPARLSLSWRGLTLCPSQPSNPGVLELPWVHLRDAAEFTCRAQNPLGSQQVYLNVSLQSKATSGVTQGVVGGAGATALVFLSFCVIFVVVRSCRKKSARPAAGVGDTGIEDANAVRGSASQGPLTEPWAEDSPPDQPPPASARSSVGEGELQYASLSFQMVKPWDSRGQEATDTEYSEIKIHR
# Chain of Protein translocase subunit SecA (Escherichia coli (strain K12)) (P10408 whole entry): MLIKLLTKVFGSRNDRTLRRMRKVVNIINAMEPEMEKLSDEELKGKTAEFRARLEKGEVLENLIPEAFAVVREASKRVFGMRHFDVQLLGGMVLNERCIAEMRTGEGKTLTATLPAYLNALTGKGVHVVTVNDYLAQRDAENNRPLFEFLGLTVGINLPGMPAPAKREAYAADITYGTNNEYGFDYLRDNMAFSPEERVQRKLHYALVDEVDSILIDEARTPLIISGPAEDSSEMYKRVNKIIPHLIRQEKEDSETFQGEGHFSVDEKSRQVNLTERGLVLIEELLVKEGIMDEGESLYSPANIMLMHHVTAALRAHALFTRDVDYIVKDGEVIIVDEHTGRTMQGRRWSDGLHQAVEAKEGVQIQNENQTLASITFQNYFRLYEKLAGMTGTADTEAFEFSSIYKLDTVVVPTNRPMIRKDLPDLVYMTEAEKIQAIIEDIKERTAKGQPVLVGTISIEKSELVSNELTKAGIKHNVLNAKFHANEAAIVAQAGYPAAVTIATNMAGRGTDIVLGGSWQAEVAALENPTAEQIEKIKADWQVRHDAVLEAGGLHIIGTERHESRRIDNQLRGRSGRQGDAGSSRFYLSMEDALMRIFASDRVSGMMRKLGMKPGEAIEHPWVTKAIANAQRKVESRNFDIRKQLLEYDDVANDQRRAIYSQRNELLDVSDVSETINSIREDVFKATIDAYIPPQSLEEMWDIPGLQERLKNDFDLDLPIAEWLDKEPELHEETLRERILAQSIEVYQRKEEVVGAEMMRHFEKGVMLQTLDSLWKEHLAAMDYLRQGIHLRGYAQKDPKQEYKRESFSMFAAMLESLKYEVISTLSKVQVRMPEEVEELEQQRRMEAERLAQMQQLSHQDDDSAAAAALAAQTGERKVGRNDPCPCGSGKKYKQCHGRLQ
Structure (SMILES),Percent Effect [1] [%],Percent Effect [2] [%],Percent Effect [3] [%],Percent Effect [4] [%],Percent Effect (Trypanosoma cruzi) [%],Percent Effect [5] [%],Percent Effect [6] [%],Percent Effect (Homo sapiens) [%],Percent Effect [7] [%],Percent Effect [8] [%],Percent Effect [9] [%]
O=C(NCCC(=O)N1CCCCCC1)c1c(O)cc(F)cc1F,-5.59,7.79,1.53,-4.08,7.35,-4,9.78,6.03,2.86,14.1,-20.3
CS(=O)(=O)N1CCCC12CCCN(S(=O)(=O)c1ccc(F)cc1)C2 (stereo unspecified),-3.85,5.41,-33.3,-0.0111,-5.18,1.24,10.7,-4.37,6.45,6.17,-9.7
CO[C@H]1CCN(c2ccc(C)nn2)[C@H]1Cc1cnn(C)c1,-5.98,2.7,-6.04,1.75,0.977,0.417,14.4,-17.9,9.9,11,-6.2
Cc1ccc([C@]2(O)CC[C@H]3CN(Cc4cc(C)c(O)c(C)c4)C[C@H]32)nc1,-2.94,6.76,23.7,8.26,-2.37,-5.34,8.58,11.6,0,6.49,-9.68
O=S(=O)(NCC1CCOc2ccccc2C1)N1CCOCC1 (stereo unspecified),-5.96,15.6,1.72,13.8,3.83,-1.38,11.8,6.21,3.23,13.6,1.35
CC1c2ncc(CN3CCN(C)CC3)n2CCN1Cc1cccnc1 (stereo unspecified),-2.48,8,-3.01,1.22,5.41,-51.8,7.35,-9.88,5.21,5,-7.93
O=C(CCc1cccs1)N1CCC(Nc2cccnn2)CC1,-7.51,-23.7,-9.73,4.64,8.87,1.8,9.73,5.28,9.36,23.5,-11.1
O=C(COc1ccc(C(F)(F)F)cc1)NS(=O)(=O)c1cccnc1,-0.269,0,4.15,-3.63,-1.5,0.383,3.84,-6.19,-1.47,-4.88,4.47
Cc1noc2nc(C3CCN(Cc4ccncc4)CC3)cc(C(F)F)c12,-9.38,1.35,1.21,-1.72,-0.79,-4.41,-4.99,39.2,2.15,-1.3,-4.82
CN(C)C(=O)CC1CC2(CCNCC2)c2cc(F)ccc21 (stereo unspecified),-1.58,-5.41,8.49,-3.96,-6.35,-2.23,21,-0.894,-2.16,0,1.02
OC(CN1CCN(c2ncccn2)CC1)c1cccc(F)c1 (stereo unspecified),-2.83,13.5,-5.06,19.1,4.99,16.6,2.49,20.5,6.45,16.1,-5.42
